Reference: the supplement of paper PMC7411054
Counter-ions that a name gives are not always drawn.

Test system: WPMY1-TP53BP1-CLTA
Test: phenotypically active (imaging signature differs from DMSO and reproducible) at any of 0.3-9 uM (binary (1 = active, 0 = inactive)); higher = active
Settings: treatment time: 24 h
How it was run: (§1)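 After 24 h at 0.3, 1, 3 or 9 µM, with four wells per treatment, fifteen gene-edited A549, HepG2 and WPMY1 reporter lines carrying BFP, GFP and RFP/FusionRed were imaged live. Each well's live-cell features were expressed relative to solvent control wells. Deviation required ≥3 of 4 wells past the 95th percentile of control Euclidean distances, and reproducibility a median replicate Pearson correlation over the 95th percentile of non-replicates. Phenotypic activity rested on both.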

Phenotypically active, inactive:
CNCCC(Oc1ccc(C(F)(F)F)cc1)c1ccccc1 (stereo not drawn) [fluoxetine] 0
O=C(NOCC1CC1)c1ccc(F)c(F)c1Nc1ccc(I)cc1Cl 0
Cn1cc(CCn2cnc(-c3cnn(C)c3)c2-c2ccc(C#N)cc2)cn1 0
O=C(O)Cc1cccc(OCCCN(Cc2cccc(C(F)(F)F)c2Cl)CC(c2ccccc2)c2ccccc2)c1 [GW 3965 hydrochloride] 0
CCOP(=O)(OCC)C(=Cc1cc(C(C)(C)C)c(O)c(C(C)(C)C)c1)P(=O)(OCC)OCC 0
O=C([C@H](Cc1cccc(C(F)(F)F)c1)NS(=O)(=O)c1cc(F)c2c(c1)CCNC2)N1CCCC1 [(S)-PFI 2 hydrochloride] 0
CCCS(=O)(=O)Nc1ccc(F)c(C(=O)c2c[nH]c3ncc(Cl)cc23)c1F 0
CC(C)(C)c1ccc2cc(C#N)c(C#N)cc2c1 0
CCCCOc1cc(C(=O)NCCN(CC)CC)c2ccccc2n1 [cinchocaine] 0
O=S(=O)(c1cccc2cnccc12)N1CCCNCC1 [fasudil] 0
Clc1ccccc1C(c1ccccc1)(c1ccccc1)n1ccnc1 [Clotrimazole] 0
COc1cc2ncnc(Nc3ccc(Cl)cc3F)c2cc1OC 0
Cc1ccc(NC(=O)c2cccc(N(C)C)c2)cc1NC(=O)c1ccc(O)cc1 0
Cc1ccc(NC2=CC(=O)c3sc(C)nc3C2=O)cc1 [Ryuvidine] 0
COc1cc2c(cc1OCCCN1CCCC1)N=C(N)C21CCC1 0
CC#CC(=O)N1CCC[C@H]1c1nc(-c2ccc(C(=O)Nc3ccccn3)cc2)c2c(N)nccn12 [acalabrutinib] 0
CN1[C@@H]2CC[C@H]1C[C@@H](OC(c1ccccc1)c1ccccc1)C2 [benztropine] 0

Phenotypically active, active:
CC/C(=C(\CC)c1ccc(O)c(CN(CC)CC)c1)c1ccc(O)c(CN(CC)CC)c1 1
Cn1cc(C2=C(c3ccc(Cl)cc3Cl)C(=O)NC2=O)c2ccccc21 1
CC(C)COCC(CN(Cc1ccccc1)c1ccccc1)N1CCCC1 (stereo not drawn) [bepridil] 1
COc1cc(OC)c2cc(-c3ccncc3)cnc2c1 [DMPQ dihydrochloride] 1
COc1ccc(CCNCc2ccc(OCc3ccc(Cl)nc3)c(OC)c2)cc1OC [SBE 13 hydrochloride] 1
N#C/C(=C(/N)Sc1ccc(N)cc1)c1ccccc1C(F)(F)F 1
Cc1noc(C)c1Cn1cc(C#N)c2cc(Oc3ccc(NC(=O)[C@@H]4CCCN4)cc3)ccc21 1
COc1c(C=O)c(O)cc2c1C(=O)c1ccccc1C2=O [Damnacanthal] 1
COc1ccc(CNC(=O)Nc2ncc([N+](=O)[O-])s2)cc1 1
C[C@H]1Oc2cc(cnc2N)-c2c(nn(C)c2C#N)CN(C)C(=O)c2ccc(F)cc21 1
CC(C)OC(=O)c1cc2c(OCC(O)CNC(C)(C)C)cccc2[nH]1 (stereo not drawn) 1
COc1ccccc1OCCNCC(O)COc1cccc2[nH]c3ccccc3c12 (stereo not drawn) [Carvedilol] 1
CSc1ccc2c(c1)N(CCC1CCCCN1C)c1ccccc1S2 (stereo not drawn) [thioridazine] 1
CCCNCC(O)COc1ccccc1C(=O)CCc1ccccc1 (stereo not drawn) [propafenone] 1
O=C(O)[C@@H]1[C@H]2C[C@H]3c4[nH]c5ccccc5c4CCN3C[C@@H]2CC[C@@H]1O [Yohimbinic acid monohydrate] 1
COc1cc(N2CCC(N)CC2)ccc1Nc1ncc(Cl)c(-c2c[nH]c3ccccc23)n1 1
Cc1noc(C)c1-c1ccc2c(c1)nc(CCc1ccc(OCCCN(C)C)cc1)n2CCN1CCOCC1 1
Cc1cc(Nc2ccc(NC(=O)c3ccc(Nc4ccnc5ccccc45)cc3)cc2)nc(N)n1 1
C[C@]1(O)C[C@@H](c2nc(-c3ccc4ccc(-c5ccccc5)nc4c3)c3c(N)nccn32)C1 [linsitinib] 1
O=C(O)C[C@H](O)C[C@H](O)/C=C/c1c(C2CC2)nc2ccccc2c1-c1ccc(F)cc1 [Pitavastatin calcium] 1
NC(=O)c1cccc(-c2cc(Nc3ccc(OC(F)(F)F)cc3)ncn2)c1 1
NS(=O)(=O)c1nn2cc(-c3ccccc3)nc2s1 1

Test system: WPMY1-TUBA1B-RELA
Test: as above
Settings: treatment time: 24 h
How it was run: as §1

Phenotypically active, inactive:
CNCCC(Oc1ccc(C(F)(F)F)cc1)c1ccccc1 (stereo not drawn) [fluoxetine] 0
Cn1cc(C2=C(c3ccc(Cl)cc3Cl)C(=O)NC2=O)c2ccccc21 0
CC(C)COCC(CN(Cc1ccccc1)c1ccccc1)N1CCCC1 (stereo not drawn) [bepridil] 0
COc1cc(OC)c2cc(-c3ccncc3)cnc2c1 [DMPQ dihydrochloride] 0
O=C(NOCC1CC1)c1ccc(F)c(F)c1Nc1ccc(I)cc1Cl 0
Cn1cc(CCn2cnc(-c3cnn(C)c3)c2-c2ccc(C#N)cc2)cn1 0
O=C(O)Cc1cccc(OCCCN(Cc2cccc(C(F)(F)F)c2Cl)CC(c2ccccc2)c2ccccc2)c1 [GW 3965 hydrochloride] 0
N#C/C(=C(/N)Sc1ccc(N)cc1)c1ccccc1C(F)(F)F 0
CCOP(=O)(OCC)C(=Cc1cc(C(C)(C)C)c(O)c(C(C)(C)C)c1)P(=O)(OCC)OCC 0
O=C([C@H](Cc1cccc(C(F)(F)F)c1)NS(=O)(=O)c1cc(F)c2c(c1)CCNC2)N1CCCC1 [(S)-PFI 2 hydrochloride] 0
CCCS(=O)(=O)Nc1ccc(F)c(C(=O)c2c[nH]c3ncc(Cl)cc23)c1F 0
COc1ccc(CNC(=O)Nc2ncc([N+](=O)[O-])s2)cc1 0
CC(C)(C)c1ccc2cc(C#N)c(C#N)cc2c1 0
C[C@H]1Oc2cc(cnc2N)-c2c(nn(C)c2C#N)CN(C)C(=O)c2ccc(F)cc21 0
CCCCOc1cc(C(=O)NCCN(CC)CC)c2ccccc2n1 [cinchocaine] 0
Clc1ccccc1C(c1ccccc1)(c1ccccc1)n1ccnc1 [Clotrimazole] 0
CCCNCC(O)COc1ccccc1C(=O)CCc1ccccc1 (stereo not drawn) [propafenone] 0
COc1cc2ncnc(Nc3ccc(Cl)cc3F)c2cc1OC 0
Cc1ccc(NC(=O)c2cccc(N(C)C)c2)cc1NC(=O)c1ccc(O)cc1 0
C[C@]1(O)C[C@@H](c2nc(-c3ccc4ccc(-c5ccccc5)nc4c3)c3c(N)nccn32)C1 [linsitinib] 0
COc1cc2c(cc1OCCCN1CCCC1)N=C(N)C21CCC1 0
CC#CC(=O)N1CCC[C@H]1c1nc(-c2ccc(C(=O)Nc3ccccn3)cc2)c2c(N)nccn12 [acalabrutinib] 0
NC(=O)c1cccc(-c2cc(Nc3ccc(OC(F)(F)F)cc3)ncn2)c1 0

Phenotypically active, active:
CC/C(=C(\CC)c1ccc(O)c(CN(CC)CC)c1)c1ccc(O)c(CN(CC)CC)c1 1
COc1ccc(CCNCc2ccc(OCc3ccc(Cl)nc3)c(OC)c2)cc1OC [SBE 13 hydrochloride] 1
Cc1noc(C)c1Cn1cc(C#N)c2cc(Oc3ccc(NC(=O)[C@@H]4CCCN4)cc3)ccc21 1
COc1c(C=O)c(O)cc2c1C(=O)c1ccccc1C2=O [Damnacanthal] 1
CC(C)OC(=O)c1cc2c(OCC(O)CNC(C)(C)C)cccc2[nH]1 (stereo not drawn) 1
COc1ccccc1OCCNCC(O)COc1cccc2[nH]c3ccccc3c12 (stereo not drawn) [Carvedilol] 1
O=S(=O)(c1cccc2cnccc12)N1CCCNCC1 [fasudil] 1
CSc1ccc2c(c1)N(CCC1CCCCN1C)c1ccccc1S2 (stereo not drawn) [thioridazine] 1
O=C(O)[C@@H]1[C@H]2C[C@H]3c4[nH]c5ccccc5c4CCN3C[C@@H]2CC[C@@H]1O [Yohimbinic acid monohydrate] 1
COc1cc(N2CCC(N)CC2)ccc1Nc1ncc(Cl)c(-c2c[nH]c3ccccc23)n1 1
Cc1noc(C)c1-c1ccc2c(c1)nc(CCc1ccc(OCCCN(C)C)cc1)n2CCN1CCOCC1 1
Cc1cc(Nc2ccc(NC(=O)c3ccc(Nc4ccnc5ccccc45)cc3)cc2)nc(N)n1 1
Cc1ccc(NC2=CC(=O)c3sc(C)nc3C2=O)cc1 [Ryuvidine] 1
O=C(O)C[C@H](O)C[C@H](O)/C=C/c1c(C2CC2)nc2ccccc2c1-c1ccc(F)cc1 [Pitavastatin calcium] 1
CN1[C@@H]2CC[C@H]1C[C@@H](OC(c1ccccc1)c1ccccc1)C2 [benztropine] 1
NS(=O)(=O)c1nn2cc(-c3ccccc3)nc2s1 1
